The source of these data is PubChem BioAssay (EPA / NIEHS).

Records with an inconclusive call do not appear. Activity calls are given as the source filed them. Rule for the calls, unless noted: active = hit-call score of the fitted dose curve at least 0.9, where 1 is the maximum; inconclusive = response in the unintended direction; inactive = score below 0.9.

Read-out in assay [1]: Thyroid Hormone Responsive (THRSP), THRSP (gene 7069)
In words: LTEA_HepaRG_THRSP: Life Technologies and Expression Analysis (LTEA) Assay for Thyroid Hormone Responsive (THRSP) using HepaRG (AID 2283536; active = hit-call score of the fitted dose curve at least 0.9, where 1 is the maximum; inactive = score below 0.9). The settings on record: mRNA level, 48 h; actives raise or lower the signal. The method in brief: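 Differentiated human HepaRG cells were exposed in duplicate for 48 h in serum-free induction medium to eight concentrations (top 100 uM, half-log steps, 0.5% DMSO). Expression was quantified by TaqMan qRT-PCR, normalized to ACTB, GAPDH and POLR2A, with bidirectional fitting against DMSO.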

Read-out in assay [2]: Cellular tumor antigen p53 (Homo sapiens) (UniProt P04637)
The experiment in a line: LTEA_HepaRG_TP53: Life Technologies and Expression Analysis (LTEA) Assay for Tumor Protein P53 (TP53) using HepaRG (AID 2283537; active = hit-call score of the fitted dose curve at least 0.9, where 1 is the maximum; inactive = score below 0.9). The conditions noted are these: mRNA level, 48 h; actives raise or lower the signal. The method in brief:
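Differentiated HepaRG cells in serum-free induction medium exposed 48 h in duplicate to 8 half-log concentrations, top 100 uM, 0.5% DMSO. TP53 mRNA by TaqMan qRT-PCR (Fluidigm), normalized to ACTB, GAPDH, POLR2A; fitted bidirectionally versus DMSO.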

Read-out in assay [3]: UDP glucuronosyltransferase (UGT1A1), UGT1A1 (gene 54658)
The experiment in a line: LTEA_HepaRG_UGT1A1: Life Technologies and Expression Analysis (LTEA) Assay for UDP glucuronosyltransferase (UGT1A1) using HepaRG (AID 2283538; active = hit-call score of the fitted dose curve at least 0.9, where 1 is the maximum; inactive = score below 0.9). The settings on record: mRNA level, 48 h; actives raise or lower the signal. In short, it runs like this:
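HepaRG cells, 0.5% DMSO vehicle, 48 h exposure in serum-free induction medium to 8-point half-log series topping at 100 uM, in duplicate. UGT1A1 mRNA by Fluidigm qRT-PCR, normalized to ACTB/GAPDH/POLR2A; bidirectional fit versus DMSO.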

Read-out in assay [4]: UDP glucuronosyltransferase (UGT1A6), UGT1A6 (gene 54578)
In words: LTEA_HepaRG_UGT1A6: Life Technologies and Expression Analysis (LTEA) Assay for UDP glucuronosyltransferase (UGT1A6) using HepaRG (AID 2283539; active = hit-call score of the fitted dose curve at least 0.9, where 1 is the maximum; inactive = score below 0.9). The settings on record: mRNA level, 48 h; actives raise or lower the signal. The method in brief:
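Human HepaRG cells were dosed for 48 h in serum-free induction medium with 0.5% DMSO vehicle, eight-point half-log series from 100 uM, in duplicate. UGT1A6 mRNA was measured by qRT-PCR, normalized to ACTB, GAPDH, POLR2A, and fitted bidirectionally against DMSO.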

Read-out in assay [5]: X-box binding protein 1 (XBP1), XBP1 (gene 7494)
In words: LTEA_HepaRG_XBP1: Life Technologies and Expression Analysis (LTEA) Assay for X-box binding protein 1 (XBP1) using HepaRG (AID 2283540; active = hit-call score of the fitted dose curve at least 0.9, where 1 is the maximum; inactive = score below 0.9). The conditions noted are these: mRNA level, 48 h; actives raise or lower the signal. The method in brief: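 Differentiated human HepaRG cells in serum-free induction medium were exposed in duplicate for 48 h to eight half-log concentrations up to 100 uM in 0.5% DMSO. XBP1 mRNA was quantified by qRT-PCR, normalised to ACTB, GAPDH and POLR2A, with bidirectional fitting against DMSO.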

The nature of assay [6]: LTEA_HepaRG_LDH_cytotoxicity: Cytotoxicity Assessment in the Life Technologies and Expression Analysis (LTEA) Assay (AID 2283563).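 For AC50: LDH activity released into spent culture medium as a marker of cell death.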 The method in brief: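 Differentiated human HepaRG cells, plated 48 h beforehand, were switched to serum-free induction medium and exposed for 48 h to eight half-log concentrations (top 100 uM) in 0.5% DMSO. LDH was measured in spent medium; activity was fitted relative to DMSO vehicle.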

Assay [7] can be described thus: ATG_XTT_Cytotoxicity: Cytotoxicity Assessment in the Attagene TRANS-FACTORIAL HepG2 Assay (AID 2283584).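 For AC50: cells exposed to compound for 24 h before reading; active means loss of viability signal versus DMSO baseline.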 In short, it runs like this: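 HepG2 human liver cells, transiently transfected with multiple GAL4-UAS reporter units, were dosed and read at 24 h by XTT as cell number. Loss of signal was fitted relative to DMSO negative control baseline.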
Assay [8] addresses Cellular tumor antigen p53 (Homo sapiens) (UniProt P04637). The experiment in a line: TOX21_p53_BLA_p2_ratio: Tox21 HCT-116 p53 Agonism Beta-lactamase Assay, Ratio, Phase 2 (AID 2283592). In short, it runs like this: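 HCT116 cells carrying a p53-responsive beta-lactamase reporter were plated, incubated 5 h at 37C, then dosed with compounds in DMSO (217-fold dilution) for 16 h. CCF4-AM substrate was added for 2 h at room temperature; the 460/530 nm emission ratio gave gain-of-signal activity relative to DMSO.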

Assay [9] in a line: TOX21_p53_BLA_p3_viability: Viability Assessment in the Tox21 HCT-116 p53 Agonism Beta-lactamase Assay, Phase 3 (AID 2283593).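 Note: cells exposed to compound for 16 h before reading.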 The method in brief: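 HCT-116 cells (4000/well) rested 5 h at 37C, then got DMSO compounds by pin tool (217-fold dilution) for 16 h at 37C, 5% CO2. After the bla read, CellTiter-Glo was added and luminescence read at 30 min, room temperature.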
Assay [10] is described as follows: TOX21_p53_BLA_p2_viability: Viability Assessment in the Tox21 HCT-116 p53 Agonism Beta-lactamase Assay, Phase 2 (AID 2283591).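 Note: compound exposure lasted 16 h at 37 °C; actives lower the ATP signal meaning cytotoxicity.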 In short, it runs like this:
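HCT-116 p53-bla cells (4000/well) rested 5 h at 37C, then received compounds in DMSO (217-fold dilution) for 16 h at 37C, 5% CO2. After the CCF4 read, CellTiter-Glo was added; ATP luminescence was read after 30 min at room temperature.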

Chain of Cellular tumor antigen p53 (Homo sapiens) (P04637 whole entry, looked up): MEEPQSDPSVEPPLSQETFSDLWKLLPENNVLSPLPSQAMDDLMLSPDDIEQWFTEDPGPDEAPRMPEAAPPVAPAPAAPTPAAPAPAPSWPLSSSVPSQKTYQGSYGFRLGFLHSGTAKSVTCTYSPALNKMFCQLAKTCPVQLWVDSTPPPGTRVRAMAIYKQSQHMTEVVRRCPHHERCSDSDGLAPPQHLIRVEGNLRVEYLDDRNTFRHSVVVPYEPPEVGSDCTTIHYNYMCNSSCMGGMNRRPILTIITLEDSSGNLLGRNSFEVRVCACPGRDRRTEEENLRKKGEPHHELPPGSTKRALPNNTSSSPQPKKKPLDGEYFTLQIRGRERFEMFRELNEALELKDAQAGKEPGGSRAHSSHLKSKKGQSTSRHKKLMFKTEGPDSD

For the compound `CC(O)CC(C)(C)O` (centres undefined), the result in assay [1], in assay [2], in [3], in [4], in assay [5] and in assay [6] was inactive. Also, the result in assay [7], in assay [8] and in [9] was inactive.

With `CC1(C)NC(=O)N(c2ccc([N+](=O)[O-])c(C(F)(F)F)c2)C1=O`, the compound was called inactive in [1], in assay [3], in [5], in assay [6], in [7] and in assay [10]. The result in [9] was inactive. For the same compound, in [2], the AC50 is 78.2 µM (active).

Consider `CCCCCCCCOc1ccc(C(=O)c2ccccc2)c(O)c1`, for which the compound was classed as inactive in [1], in assay [2], in assay [5], in assay [6], in assay [7] and in assay [10]. For the same compound, the result in [8] and in assay [9] was inactive. Besides, in [3], the AC50 is 20.4 µM (active).

With `CC(C)(C)c1cc(/C=C2\SC(N)=NC2=O)cc(C(C)(C)C)c1O`, the compound was classed as inactive in [1], in [2], in [5] and in assay [9]. For the same compound, the AC50 in assay [3] is 93.5 µM (active); in assay [6], 37.3 µM (active); in [10], 77.9 µM (active); in [8], 50.7 µM (active).

In the case of `CCN(Cc1cccc(S(=O)(=O)O)c1)c1ccc(C(=C2C=CC(=[N+](CC)Cc3cccc(S(=O)(=O)O)c3)C=C2)c2ccccc2S(=O)(=O)[O-])cc1`, the compound was called inactive in assay [1], in assay [2], in assay [3], in assay [5], in [6] and in assay [7]. In addition, the call in [9] was inactive. The AC50 in assay [10] was 19.4 µM (active).

With `CN(C[C@@H](CC[N+]12CCC(C3CCCCC3)(CC1)CC2)c1ccc(Cl)c(Cl)c1)C(=O)c1cc(C(F)(F)F)cc(C(F)(F)F)c1`, the AC50 in assay [1] was 4.72 µM (active); in assay [3], 6.65 µM (active); in [6], 26.6 µM (active); in assay [10] it was 25.9 µM (active); in assay [9], 58.7 µM (active). The compound was classed as inactive in assay [2] and in assay [5].

In the case of `Cc1cc(F)ccc1-c1cc(N2CC[C@@H](O)[C@H]2CO)ncc1N(C)C(=O)C(C)(C)c1cc(C(F)(F)F)cc(C(F)(F)F)c1`, the AC50 in assay [1] is 20.6 µM (active); in assay [2], 19.9 µM (active); in assay [3], 23 µM (active); in [6], 30.9 µM (active); in [7] it was 23.3 µM (active); in assay [10], 11 µM (active). Moreover, the figures for the AC50 in [8] and in [9] were 21.8 µM (active) and 30.7 µM (active), respectively. The outcome in [5] was inactive.

Regarding `O=c1[nH]sc2ccccc12`, the call in [1], in assay [2], in assay [3], in assay [5], in assay [6] and in assay [7] was inactive. Also, the call in assay [10] and in assay [9] was inactive.

Regarding `NCc1cccc(C2CCN(C(=O)c3ccc(C#Cc4ccccc4F)o3)CC2)c1`, the AC50 was 83.9 µM (active) in assay [1]; 86.3 µM (active) in assay [3]; 81.4 µM (active) in assay [6]; 68.9 µM (active) in [10]; 86.2 µM (active) in assay [8]; 72.2 µM (active) in [9]. Also, the compound was classed as inactive in [2] and in assay [5].

On to `C[C@]12CC[C@@H]3c4ccc(O)cc4CC[C@H]3[C@@H]1CC[C@H]2O`, for which the compound was called inactive in [1], in [2], in assay [5], in [7], in assay [10] and in assay [9]. In [3], the AC50 is 2.42 µM (active).

As to `CCCCCc1ccc(N)cc1`, the compound was classed as inactive in assay [1], in assay [2], in assay [3], in [5], in [6] and in assay [7]. The outcome in [10] and in assay [9] was inactive.

Regarding `O=C1c2ccccc2C(=O)N1CCc1noc(-c2ccc(CN3CCCCCC3)s2)n1`, the result in assay [1], in assay [2], in [5], in [6], in assay [7] and in [10] was inactive. Also, in assay [9], the call was inactive. Besides, the AC50 in assay [3] is 17.8 µM (active).

In the case of `O=c1c(-c2ccc(O)cc2)coc2cc(O)cc(O)c12`, the call in assay [1], in [2], in assay [3], in assay [5], in assay [6] and in assay [7] was inactive. Also, the compound was called inactive in assay [10] and in assay [9].

`O=C=NCCCCCCN=C=O`: the call in assay [1], in assay [2], in assay [3], in assay [5], in assay [6] and in assay [9] was inactive.

Consider `CCCC(=O)OCCC(C)C`, for which the call in [1], in [2], in [3], in assay [5], in assay [6] and in assay [8] was inactive.

In the case of `COc1cccc([C@H](O)C2CCN(CCc3ccc(F)cc3)CC2)c1OC`, the compound was classed as inactive in assay [1], in [2], in assay [3], in assay [5], in assay [6] and in assay [10]. The call in assay [9] was inactive.

As to `Cc1ccc(C(C)C)cc1`, the compound was called inactive in assay [1], in [2], in assay [3], in assay [5], in assay [6] and in [7]. Further, the outcome in assay [10], in assay [8] and in assay [9] was inactive.

In the case of `O=C1O[C@H]([C@@H](O)CO)C(O)=C1O`, the compound was classed as inactive in [1], in assay [2], in assay [3], in assay [6], in assay [7] and in assay [10]. In addition, the result in assay [8] and in assay [9] was inactive.

On to `CN(C)C(=O)C1(N2CCCCC2)CCN(CC[C@@]2(c3ccc(Cl)c(Cl)c3)CN(C(=O)c3ccccc3)CCO2)CC1`, for which the AC50 in [1] is 24.2 µM (active); in assay [2], 47.2 µM (active); in assay [3] it was 27.6 µM (active); in assay [6], 20 µM (active); in [10], 37.8 µM (active); in assay [8], 70.9 µM (active). In assay [9], the half-maximal activity concentration (AC50) is 70.5 µM (active). For the same compound, the compound was classed as inactive in assay [5].

The AC50 is the concentration at which the activity in the assay is half-maximal.
